Rows were chosen to be rich in hits. Some 2.5% of all compounds tested hit in one or more screens of this group.
MITF inh – MITF inhibition | TRPM1 promoter luciferase, luminescence, 24 h | inhibition, % (no concentration beside the values) | actives 0.28% (n = 37,000) | AID 2240; in the data active = inhibition above about 85%;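 also: human melanocyte line stably carrying TRPM1 promoter luciferase reporter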
YB-1 expression – YB-1 expression inhibition; U2OS, qRT-PCR YB-1 vs CDIP delta delta Cp, 16 h; active compounds read high; zero = DMSO, each unit about twofold; AID 434959; delta delta Cp (YB-1 minus CDIP) (test concentration not listed); actives 0.37% (n = 30,000);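 active = delta delta Cp rounded down to an integer at or above 3, about 3 SD of DMSO wells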;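 also: higher means less YB-1 transcript or more CDIP transcript relative to DMSO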
U2OS ROS induce – raises reactive oxygen species in U2OS cancer cells; U2OS ROS induction, H2DCF-DA fluorescence; ROS induction (% of piperlongumine), % at 10 µM; actives 2% (n = 46,000); AID 624156; in the data active = ROS induction above about 79%, passing the limit was not always enough;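 also: 0% = DMSO vehicle median and 100% = reference compound median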
BJeLR viability – BJeLR cell viability reduction | BJeLR fibroblasts viability, CellTiterGlo ATP luminescence, 48 h; HRASV12, hTERT and SV40 LT/ST transformed | viability loss activity score, % (no concentration beside the values) | actives 0.64% (n = 30,000) | AID 2275; in the data active = viability loss activity score above about 50%;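 also: higher score means fewer live cells and less ATP luminescence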
An asterisk follows results filed as active; · = not tested or not shown.

SMILES | MITF inh | YB-1 expression | U2OS ROS induce | BJeLR viability
C[C@@H]1CN([C@@H](C)CO)C(=O)Cc2cc(NS(=O)(=O)c3cccs3)ccc2O[C@@H]1CN(C)Cc1ccc(-c2ccccc2)cc1 | -10 | 0.039 | 18 | ·
CCN=C1S/C(=C/c2ccc(OCC(=O)O)c(Cl)c2)C(=O)N1CC | · | · | -1 | -3
CC1(C)CCc2cc(-c3ccn(S(=O)(=O)c4ccc(Cl)cc4)n3)ccc2O1 | 14 | -0.34 | 96* | 8
C=CCNC(=O)[C@H]1[C@@H]2C(=O)O[C@@H](c3ccccc3)[C@@H](c3ccccc3)N2[C@@H](c2ccccc2OCCO)[C@]12C(=O)N(C(=O)OCCOC)c1ccc(C#CC3(O)CCCCCC3)cc12 | · | 0.25 | 95* | ·
C=C(C)C(=O)O[C@H]1[C@H]2C(=C)C(=O)O[C@@H]2C[C@@H](C)[C@@H]2O[C@@H]2C(=O)[C@](C)(O)[C@@H]1OC(C)=O | -10 | 0.12 | 82* | 32
Cc1ccccc1C(=O)OCC1CCCN2CCCCC12 (stereo not given) | · | · | -4 | 1
CC1(C)C=Cc2c(cc3occ(-c4ccc5c(c4)OCO5)c(=O)c3c2O)O1 | -20 | 0.025 | 15 | 2
CC(C)C[C@@H](/C=C/S(C)(=O)=O)NC(=O)[C@H](CC(C)C)NC(=O)[C@H](CC(C)C)NC(=O)OCc1ccccc1 | 75 | -0.44 | 5 | 116*
CC(C)(C)C1=Nn2c(nnc2-c2ccccc2)SC1 | · | · | 50 | 5
COc1ccc(-c2cc(-c3ccccc3)c(C#N)c(SCCS(=O)Cc3ccccc3)n2)cc1 (stereo not given) | · | · | · | 0
COc1cccc2c1C(=O)c1c(O)c3c(c(O)c1C2=O)C[C@@](O)(C(C)=O)C[C@@H]3O[C@H]1C[C@H](N)[C@H](O)[C@H](C)O1 | 74 | 2.9 | 141* | 111*
C[C@H]1CN([C@@H](C)CO)C(=O)c2cccc(NC(=O)Nc3ccccc3)c2O[C@@H]1CN(C)Cc1ccc(C(=O)Nc2ccccc2N)cc1 | -1 | -0.89 | 144* | ·
C[C@@H]1CCCCO[C@H](CN(C)S(=O)(=O)c2ccc(F)cc2)[C@@H](C)CN([C@H](C)CO)C(=O)c2cc(NC(=O)Nc3ccc(F)cc3)ccc2O1 | 14 | -0.13 | 54 | ·
C[C@H]1CN([C@@H](C)CO)C(=O)Cc2cc(NC(=O)NC3CCCCC3)ccc2O[C@@H]1CN(C)S(=O)(=O)c1cn(C)cn1 | 1 | -0.35 | 109* | ·
CC1(C)C=C(C(N)=O)C(C)(C)N1OC(=O)c1ccco1 | · | · | -5 | 1
Cc1noc(C)c1NC(=O)Nc1cccc2c1O[C@H](CN(C)S(C)(=O)=O)[C@@H](C)CN([C@H](C)CO)C2=O | 3 | 0.08 | -6 | -1
Cc1cc(C)c2sc(N3CCCC3)nc2c1 | · | · | · | -3
C[C@H]1CN([C@@H](C)CO)C(=O)c2cccc(NC(=O)c3ccc(-c4nccs4)cc3)c2O[C@@H]1CN(C)Cc1ccc(C(=O)Nc2ccccc2N)cc1 | 40 | -0.023 | 159* | ·
CCOC(=O)CCc1c(C)c(C#N)c2nc3ccccc3n2c1Cl | · | · | · | 88*
COc1ccc(CN(C)C[C@@H]2OCCCC[C@@H](C)Oc3ccc(NC(=O)c4ccncc4)cc3C(=O)N([C@H](C)CO)C[C@@H]2C)cc1 | -10 | -0.22 | 12 | ·
O=C1c2c(O)ccc(O)c2C(=O)c2c(NCCNCCO)ccc(NCCNCCO)c21 | 96* | 1.5 | -7 | 110*
COc1ccc(-n2cc(-c3ccccc3)c3c(N4CCCCC4)ncnc32)cc1 | · | · | 116* | 2
C[C@@H]1CN([C@@H](C)CO)C(=O)c2cccc(NC(=O)c3ccc(-c4nccs4)cc3)c2O[C@@H]1CN(C)Cc1ccc(-c2ccccc2)cc1 | -5 | -0.13 | 67 | 2
C[C@@H]1CCCCO[C@H](CN(C)C(=O)CCCN(C)C)[C@@H](C)CN([C@H](C)CO)C(=O)c2cc(NS(=O)(=O)c3ccccc3)ccc2O1 | 1 | 4.9* | -17 | ·
C[C@@H]1O[C@@H](Oc2ccc(-c3coc4cc(O[C@@H]5O[C@@H](C)[C@H](O)[C@@H](O)[C@H]5O)cc(O)c4c3=O)cc2)[C@H](O)[C@H](O)[C@H]1O | -33 | -0.47 | 3 | -5
SMILES | MITF inh | YB-1 expression | U2OS ROS induce | BJeLR viability
COc1ccc(-n2c(-c3ccc(C(C)(C)C)cc3)n[nH]c2=S)cc1 | · | · | · | -3
O=C(CSC(=S)N1CCCCC1)N1c2ccccc2CCc2ccccc21 | · | · | 3 | -1
COC(=O)C1=C(O)/C(=C/c2ccc(O)cc2)SC1=Nc1ccccc1 | · | · | 164* | -4
CCN(CCO)C(=O)CCN1C(=O)/C(=C/c2ccc(OC)c(OC)c2)SC1=S | · | · | · | 3
O=C(CCS(=O)(=O)c1nc(-c2ccccc2)cc(C(F)(F)F)n1)Nc1ccc(Cl)cc1Cl | 10 | · | 101* | ·
O=C(Cn1c(=O)c2ccccc2n2nncc12)Nc1ccc(Br)cc1 | · | · | -9 | 0
CCOC(=O)c1sc2ncn3c(-c4ccc(C)cc4)nnc3c2c1C | · | · | 198* | 0
Cc1noc(C)c1NC(=O)Nc1cccc2c1O[C@@H](CN(C)S(C)(=O)=O)[C@H](C)CN([C@H](C)CO)C2=O | -3 | 0.07 | 100* | ·
CCOC(=O)C1C(=O)C=C(c2ccc3ccccc3c2)CC1c1ccc(C(F)(F)F)cc1 (stereo not given) | · | · | · | -5
COc1ccc(CN(C)C[C@@H]2OCCCC[C@@H](C)Oc3ccc(NS(=O)(=O)c4ccc(OC)cc4)cc3C(=O)N([C@H](C)CO)C[C@@H]2C)cc1 | -7 | 0.33 | 172* | ·
NC(=O)C(Cc1ccccc1)NS(=O)(=O)c1ccc2oc3ccccc3c2c1 (stereo not given) | 12 | · | 165* | ·
CCOC(=O)c1sc2sc(C(=O)OCC)c(-c3ccc(Cl)cc3)c2c1N | -2 | 0.083 | 93* | -2
O=c1cc(N2CCOCC2)oc2c(-c3ccccc3)cccc12 | 36 | 0.11 | 85* | 5
CCCCc1c(-c2ccc(O)cc2)[nH]c2nccnc12 | 22 | 3.3* | 4 | -7
COc1ccc(CN(C)C[C@@H]2Oc3ccc(NC(=O)Nc4ccc(C(F)(F)F)cc4)cc3CC(=O)N([C@H](C)CO)C[C@@H]2C)cc1 | 32 | 9.7* | 6 | ·
CC(C)(C)c1cc(-c2cccs2)c(C#N)c(SCC(=O)Oc2ccccc2)n1 | -6 | -0.36 | 16 | 1
C=CCNC(=O)[C@@H]1[C@H]2C(=O)O[C@H](c3ccccc3)[C@H](c3ccccc3)N2[C@H](c2ccc(OCCO)cc2)[C@@]12C(=O)Nc1ccc(C#CC3(O)CCCCCC3)cc12 | · | -0.17 | 85* | ·
COc1cccc(C(=O)Cn2c(=O)n(CCCS(=O)(=O)C3CCCCC3)c(=O)c3ccccc32)c1 | · | · | · | -3
C[C@@H]1CN([C@@H](C)CO)C(=O)c2cc(NC(=O)Nc3ccc4c(c3)OCO4)ccc2O[C@H]1CN(C)Cc1ccc(C(F)(F)F)cc1 | 15 | 0.072 | 6 | 4
C[C@H](CO)N1C[C@H](C)[C@@H](CN(C)Cc2ccc(Oc3ccccc3)cc2)Oc2ccc(NC(=O)C3CCCCC3)cc2C1=O | 3 | 0.57 | 84* | -1
COc1ccc(CN(C)C[C@H]2Oc3ccc(NS(=O)(=O)c4ccc(Cl)cc4)cc3C(=O)N([C@H](C)CO)C[C@@H]2C)cc1 | 3 | 0.044 | 147* | -4
C[C@@H]1CN([C@H](C)CO)C(=O)c2cccc(NC(=O)c3ccc(-c4nccs4)cc3)c2O[C@H]1CN(C)Cc1ccc(C(=O)Nc2ccccc2N)cc1 | 23 | -0.66 | 95* | ·
Cc1noc(C)c1NC(=O)N(C)C[C@H]1Oc2ccc(NC(=O)Nc3ccc(F)cc3)cc2C(=O)N([C@H](C)CO)C[C@@H]1C | -9 | 0.24 | 82* | ·
CSc1sc(-c2ccnc(SCC(=O)C(C)(C)C)n2)c2c1C(=O)CC(C)(C)C2 | -25 | -0.32 | 139* | -3
O=C(CCCn1sc2ccccc2c1=O)NC1CCCc2ccccc21 (stereo not given) | · | · | -1 | 2

Screening results (PubChem BioAssay)
